# Rows were chosen to be rich in hits. Some 12% of all compounds tested hit in one or more screens of this group.
# SARS PLpro yeast = qHTS of Yeast-based Assay for SARS-CoV PLP; S. cerevisiae expressing SARS-CoV PLpro, growth rescue; Potency, µM (highest dose often 32.9 µM), for inactives: top-dose activity, positive = growth rescue, most hits filed as activators; hit rate 0.19% among 330,000; calls by dose curve; also: 0% is about no effect; nearly all actives have a fitted effect of over 55% in size
# Pf growth 96h = Primary qHTS for delayed death inhibitors of the malarial parasite plastid, 96 hour incubation; P. falciparum luciferase reporter growth, 96 h; Potency, µM (series often up to 28.7 µM), for the others: at the highest dose activity change, negative = inhibition, hits mostly inhibitors; hit rate 6.9% among 320,000; AID 504834, 2011; also: % is scaled to controls: 0 for no effect and ±100 for the full control effect
#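 P. falciparum expressing integrated firefly luciferase grown in erythrocytes (2% hematocrit, 0.05% parasitemia final) with compounds for 96 hours at 37 C, 5% CO2. Growth inhibition read as loss of luminescence after adding luciferase detection reagent.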
# Pf growth 48h = Primary qHTS for delayed death inhibitors of the malarial parasite plastid, 48 hour incubation; P. falciparum luciferase growth in erythrocytes, 48 h; Potency, µM (titrated, usually from 28.7 µM), for the others: top-dose activity change, negative = inhibition, usual class: inhibitors; hit rate 5.9% among 310,000; AID 504832, 2011; also: % is scaled to controls: 0 for no effect and ±100 for the full control effect
#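 Parasite viability was followed by luminescence of a genomically integrated firefly luciferase. Cultures held 0.1% parasitemia at 2% hematocrit (final), incubated under 5% CO2 at 37 C.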
# Sm TGR block = qHTS Assay for the Inhibitors of Schistosoma Mansoni Peroxiredoxins; Potency, µM (series often up to 114 µM), without a hit: at the top dose activity change, negative = inhibition, actives largely listed as inhibitors; purified TGR, DTNB reduction, TNB absorbance 405 nm; hit rate 3% among 360,000; Schistosoma mansoni thioredoxin glutathione reductase (TGR), Q962Y6; also: % is scaled to controls: 0 for no effect and ±100 for the full control effect; nearly all actives have a fitted effect of over 60% in size
#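 First, TGR (20 nM dispensed) and NADPH were mixed with compound. Second, a 15 min room-temperature incubation followed. Third, further NADPH and then DTNB were added to start the reaction. Finally, TNB absorbance was monitored kinetically.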
# * hit, by the source's call; ? = inconclusive; / = not tested or not shown; [ ] = another dose, or the depositor's remark. Unless noted, calls follow the shape of the dose curve; as a rule, active = well fitted curve in the direction sought with a large enough effect; inconclusive = small, poorly fitted or top-dose-only effect, or another doubt; inactive = no such curve, though single readings can be large; an effect the other way counts as inactive or inconclusive. Potency is read from the fitted curve at half-maximal effect.
SMILES,SARS PLpro yeast,Pf growth 96h,Pf growth 48h,Sm TGR block
Cc1ccc(CSc2nc3ccc(NC(=O)CC(C)C)cc3s2)cc1,/,/,/,2%
Cc1cc(C)n2nc(SC(C)C(=O)N3CCC4(CC3)OCCO4)nc2n1 (stereo not drawn),8%,-27%,2.6µM*,3%
Nc1c(C(=O)Nc2cccc(F)c2)nnn1-c1cccc(C(F)(F)F)c1,1%,?,156%,4%
COc1cc(C(=S)N2CCOCC2)cc(OC)c1OS(=O)(=O)c1ccc(NC(C)=O)cc1,1%,13µM*,0%,-15%
COCCN(C(=O)COC(=O)C1CC1)c1c(N)n(Cc2ccccc2)c(=O)[nH]c1=O,4%,59%,-10%,6%
COc1ccc(S(=O)(=O)Nc2ccc(N3CCOCC3)cc2)cc1[N+](=O)[O-],0%,-17%[5.75 µM],-12%,/
C/C(=N\NC(=O)c1ccco1)c1cccc2ccccc12,0%,-21%,9.3µM*,2%
CCOC(=O)c1ccccc1NC1CC(=O)N(c2ccccc2C)C1=O (stereo not drawn),-24%,?,6%,3.5µM*
C[n+]1ccccc1/C=C/c1cc(Br)ccc1O,2%,?,0.74µM*,?
CCn1c(=O)c2cc(C(=O)NCCc3ccc(OC)c(OC)c3)sc2c2ccccc21,/,/,/,-2%
CC1(C)CC2(CC(c3ccc(F)cc3)c3ccc(O)cc3O2)NC(=S)N1 (stereo not drawn),4%,-16%,2.3µM*,1%
O=C1NC(c2ccc3c(c2)OCO3)Nc2ccccc21 (stereo not drawn),2%,?,38%,-2%
COc1ccc(CNc2ccc3c(c2)ncn3-c2ccccc2OC)cc1,-7%,13µM*,15µM*,6%
O=C(Cn1c(SCC(=O)Nc2ccc(F)cc2)nc2ccccc21)NCc1ccc(Cl)cc1,/,/,/,7%
CCn1cc(C(=O)N[C@@H](CCSC)C(=O)NCCOC)c(=O)c2cc3c(cc21)OCO3,0%,12µM*,?,11%
COCCNC(=O)CSc1nc2cc3c(cc2c(=O)n1CCCCCC(=O)NCCc1ccc(OC)c(OC)c1)OCO3,/,/,/,-1%
Cc1ccc(S(=O)(=O)Cc2ccc(C(=O)N3CCc4ccccc4C3)o2)cc1,-5%,13µM*,/,40µM*
COc1ccc2oc(C(=O)OCC(=O)N(C)C3CCCCC3)c(C)c2c1,3%,2%,9%,0%
COc1ccc(C(=O)N2CCC(=O)N(C(CO)Cc3ccccc3)CC2)cc1 (stereo not drawn),21%,-1%,30%,-25%
Cc1ccc(S(=O)(=O)N2CCN(C(=O)c3ccc(COc4ccccc4)o3)CC2)cc1,0%,9.3µM*,12µM*,-22%
O=C(Nc1cccc(O)c1)c1cccc(S(=O)(=O)Nc2cccc(O)c2)c1,8%,1.9µM*,1%,-23%
CCOCCCNC(=O)c1cnc2sc(N3CCCCC3)nn2c1=O,/,/,/,9%
O=C1C(Nc2ccccc2)=C(NS(=O)(=O)c2ccccc2)C(=O)c2ccccc21,-3%,4.1µM*,10µM*,-18%
CCN(CC)Cc1cc(NC2=NS(=O)(=O)c3ccccc32)ccc1OC(=O)c1ccccc1,3%,9.3µM*,?,1%
CCCNc1c(N)c(=O)oc2ccccc12,16%,?,/,-27%
SMILES,SARS PLpro yeast,Pf growth 96h,Pf growth 48h,Sm TGR block
O=C(Nc1ccccc1OCc1cc(=O)n2ccccc2n1)c1cccc(Br)c1,/,/,/,0%
O=C(NCCCN1CCCC1=O)c1ccc2c(c1)NC(=O)c1ccccc1S2,3%,-13%,/,6%
CCc1ccccc1NC(=O)N1CCCC(CCC(=O)N(C)CCc2ccccn2)C1 (stereo not drawn),-1%,?,-10%,0%
Cc1cccc(OCc2nc(CC(=O)Nc3ccc(C)cc3C)cs2)c1,/,/,/,-3%
COc1ccc(C)cc1S(=O)(=O)N(C)CC(=O)NC1CC1,-10%,?,/,-9%
O=C(NCC1CCCO1)c1ccc2c(c1)C(=O)N(C1CCCCC1)C2=O (stereo not drawn),-9%,?,4%,-14%
CCOC(=O)C1CCN(C(=O)c2ccccc2NC(=O)C2=C(C)OCCS2)CC1,-2%,?,10µM*,-14%
CCc1ccccc1NC(=O)c1ccc2c(c1)nnn2C1CCCC1,/,/,/,0%
CC[n+]1c(C)sc2sc3ccccc3c21,-5%,?,1.9µM*,-24%
C=CCNC(=S)N/N=C/c1ccc(C)cc1C,0%,?,10µM*,-10%
CCOC(=O)CSc1nc2c(sc3ccccc32)c(=O)n1Cc1ccc(OC)cc1,/,/,/,-2%
COc1ccc(-c2cc3c(=O)n(CC(=O)NCc4cccnc4)ncn3n2)cc1,7%,15µM*,198%,1%
COC(=O)c1c[nH]n2c(=O)c(Cl)c(C)nc12,-31%,-30%,14%,-3%
COc1cc(Cl)c(C)cc1NC(C)C(=O)Nc1cc(C(F)(F)F)ccc1N1CCOCC1 (stereo not drawn),19%,0.066µM*,0.15µM*,-7%
CCn1c(=O)cc(OCC(=O)Nc2nc(C)cs2)c2ccccc21,-2%,2.1µM*,6%,3%
COc1ccc(S(=O)(=O)N2CCCC(C(=O)NC3CC3)C2)cc1Cl (stereo not drawn),0%,?,?,0%
COc1cccc(-c2cc(C(F)(F)F)nc(-n3nc(C)c(Br)c3C)n2)c1,/,/,/,0%
